# According to PubChem BioAssay (NCATS):
# Inconclusive results are not listed. Activity calls are given as the source filed them. Unless noted, the call rests on the fitted dose curve; in most records, active means well fitted curve in the direction sought with a large enough effect; inconclusive means small, poorly fitted or top-dose-only effect, or another doubt; inactive means no such curve, though single readings can be large; an effect the other way counts as inactive or inconclusive.
# What was measured:
# [1] = Primary qHTS for inhibitors of nuclear receptor binding SET domain protein 2 (NSD2) in an isogenic RCH-ACV NSD2 p.E1099K mutant (9B) (AID 1645876); further: nearly all actives have a fitted effect of over 70% in size; further: potency means the concentration at half of the fitted maximal effect
# [2] = target: Phospholipid hydroperoxide glutathione peroxidase GPX4 (Homo sapiens) (UniProt P36969); experiment: Primary qHTS Assay for Inhibitors of Recombinant Selenoprotein Glutathione Peroxidase 4 (GPX4) (AID 1845192); further: nearly all actives have a fitted effect of over 65% in size; further: potency means the concentration at half of the fitted maximal effect
# Procedure, shortened: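 Steps: GPX4 plus compound, 30 min RT; add GR/GSH/NADPH master mix; start with cumene hydroperoxide; read 340/450 nm fluorescence at 0 and 15 min. Finals were 200 nM GPX4, 1 mM GSH, 0.5 mM CHP, 0.5 mM NADPH, 100 nM GR.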
# [3] = qHTS drug screen for cell cycle checkpoint inhibitors in PARPi-resistant BRCA-mutant ovarian cancer cell lines. (AID 1963452; calls by dose curve); settings: PEO1/OlaR viability, CellTiter-Glo luminescence, 96 h, stronger effect = lower value
# Procedure, shortened: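 PEO1, PEO4 and PEO1/OlaR ovarian cancer cells, 600 per well, exposed 96 h at 37C to a dilution series. Viability read by CellTiter-Glo luminescence, normalized to DMSO and empty wells; activity summarized as Z-AUC.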
# [4] = target: Glutathione peroxidase 1 (Homo sapiens) (UniProt P07203); experiment: Primary qHTS Assay for Inhibitors of Recombinant Selenoprotein Glutathione Peroxidase 1 (GPX1) (AID 1845191); further: nearly all actives have a fitted effect of over 65% in size
# Procedure, shortened: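 GR-coupled readout: NADPH consumption tracked by fluorescence, ex 340/em 450 nm, at t=0 and after 15 min at RT. Final mix 10 nM GPX1, 1 mM GSH, 0.5 mM CHP, 0.5 mM NADPH, 100 nM GR, 0.01% BSA, following 30 min enzyme–compound preincubation.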
# [5] = Primary qHTS for inhibitors of nuclear receptor binding SET domain protein 2 (NSD2) in an RCH-ACV wild type WT cells (2C) (AID 1645877); further: nearly all actives have a fitted effect of over 70% in size; further: potency means the concentration at half of the fitted maximal effect
# [6] = measured here: PEO1 parental Z-AUC
# Chain of Glutathione peroxidase 1 (Homo sapiens) (P07203 whole entry, looked up): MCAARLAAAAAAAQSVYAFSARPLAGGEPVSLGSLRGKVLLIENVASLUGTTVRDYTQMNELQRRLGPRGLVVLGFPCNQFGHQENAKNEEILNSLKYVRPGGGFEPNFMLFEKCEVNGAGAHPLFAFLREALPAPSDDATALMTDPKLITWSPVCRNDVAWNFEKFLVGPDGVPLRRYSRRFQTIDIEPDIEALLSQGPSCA
# Chain of Phospholipid hydroperoxide glutathione peroxidase GPX4 (Homo sapiens) (P36969 whole entry, looked up): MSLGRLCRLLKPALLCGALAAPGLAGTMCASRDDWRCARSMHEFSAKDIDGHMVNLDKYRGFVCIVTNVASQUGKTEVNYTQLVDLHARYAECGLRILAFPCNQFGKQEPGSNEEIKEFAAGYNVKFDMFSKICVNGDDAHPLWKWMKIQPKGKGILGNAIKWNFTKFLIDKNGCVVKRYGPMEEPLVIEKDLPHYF
SMILES,Potency [1],Potency [2],Z-AUC [3],"Z-AUC [3, 6]",Z-AUC ([3]; measured here: PEO4 Z-AUC),Potency [4],Potency [5]
C[C@H]1C[C@@H](n2c(Nc3ccc(OC(F)(F)F)cc3)nc3cc(CCC(=O)O)ccc32)CC(C)(C)C1,inactive,2.55 µM (active),0.184 (inactive),0.953,0.855,,
NC(=O)c1cc(F)cc2c1C(=O)N(C1CCN(C3CCC(F)(F)CC3)CC1)C2,inactive,inactive,-0.257 (inactive),-0.805,-0.459,inactive,
CCc1ccc2nc(Nc3cc(Cc4ccccc4)nc(NC4CCC(O)CC4)n3)sc2c1 (configuration not stated),,,-0.86 (inactive),-0.737,-0.703,inactive,23.5 µM (active)
Cn1cc(C2=C(c3cn(C)c4cc([N+](=O)[O-])ccc34)C(=O)NC2=O)c2ccccc21,525 nM (active),,-0.69 (inactive),-0.95,-1.21,,0.417 µM (active)
C[C@@H]1CC2C3C[C@H](F)C4=CC(=O)C=C[C@]4(C)[C@@]3(F)[C@@H](O)C[C@]2(C)[C@@]1(OC(=O)c1ccco1)C(=O)SCF (some centres not stated),,,0.16 (inactive),0.658,-0.282,inactive,inactive
CCN1C(=O)N2Cc3cc(OC)cc(OC)c3[C@@H](C)C=C2C12CCN(Cc1cc(C)cc(C)c1)CC2,,inactive,-1 (inactive),-1.06,-1.16,,18.6 µM (active)
CC1(C)OCCn2c1nc1c(N3CCOCC3)nc(-c3cnc(N)nc3)nc12,332 nM (active),inactive,-0.953 (inactive),-0.219,-0.151,inactive,
